ATXN viability: reduces viability in counter-screen for ATXN expression inhibitors. 400,000 compounds, 0.49% hits. S2 cells (HEK-293 line with an ATXN2-luciferase reporter) viability, CellTiter-Fluor protease fluorescence, 24 h. Potency, µM (series often up to 56.7 µM), most hits filed as cytotoxic. AID 651635; also: nearly all actives have a fitted effect of over 40% in size
HT1080 IDH1KD tx: HT-1080 IDH1 knockdown cell toxicity (counter line); HT-1080 IDH1 knockdown viability, ATP luminescence, 48 h; Potency, µM (titrated, usually from 46.1 µM), actives largely listed as cytotoxic; 360,000 compounds, 2% hits
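After a 2 h attachment period, IDH1KD HT-1080 cells took pin-transferred compound for 48 h at 37 °C; ATP-based luminescence after 10 min room-temperature reagent incubation reported viability.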
ATXN2 expr inh: reduces ATXN2 reporter expression in HEK-293 cells | HEK-293 ATXN2-luciferase reporter, luminescence, 24 h | Potency, µM (doses to about 57 µM), hits mostly inhibitors | 360,000 compounds, 0.72% hits | AID 1745845; also: nearly all actives have a fitted effect of over 55% in size
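qHTS (up to 57 uM final) was run with 24 h compound exposure of reporter cells at 37 °C. Each well was multiplexed: SteadyGlo luminescence measured ATXN2-luciferase expression after a fluorogenic Gly-Phe-AFC viability readout (25 uM final).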
HepG2 tox: HepG2 cytotoxicity, counter-screen for TGF-b inhibitors; HepG2 CAGA-GFP viability, ATP luminescence, 18 h; Potency, µM (top dose mostly 46.1 µM), hits mostly cytotoxic; 410,000 compounds, 0.76% hits
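CellTiter-Glo luminescence gave cytotoxicity after 18 hours at 37 degrees C. The cells were HepG2 CAGA-GFP in 1% FBS DMEM, stimulated with 500 pg/mL TGF-beta after compound addition. %Activity was normalised to no-cell wells (complete cell-killing) and DMSO (no toxicity), and curves were fitted and classified.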
TGFb inhibitor: blocks TGF-b signaling. HepG2 CAGA-GFP TGF-b/SMAD3 reporter, GFP fluorescence, 18 h; TGF-beta stimulated, 500 pg/mL final. Potency, µM (highest dose often 46.1 µM), hits mostly inhibitors. 410,000 compounds, 1.2% hits; also: nearly all actives have a fitted effect of over 65% in size
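HEPG2 CAGA-GFP, 1000 cells/well; 2 h settle, 37 C; cpd via pin tool; TGF-b 500 pg/mL final; 18 h, 37 C; GFP imaging ex488/em500-530; %Activity normalised to -TGF-b and +DMSO controls; CRC fit, curve class.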
HT1080NT lethal: kills 2HG-producing HT-1080-NT fibrosarcoma cells; HT-1080-NT fibrosarcoma viability, CellTiter-Glo ATP luminescence, 48 h; Potency, µM (titrated, usually from 46.1 µM), usual class: cytotoxic; 360,000 compounds, 1.6% hits; AID 686970;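 also: NT is the 2HG producing partner of a matched IDH1 knockdown line; nearly all actives have a fitted effect of over 55% in size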
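Toxicity toward the 2HG-producing NT line was scored as %Activity, normalised to DMSO and no-cell wells, from CellTiter-Glo luminescence after 48 hours' treatment.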
Of the large screens only hits and unclear results are named; the others gave an inactive call; ! = repeats disagree. Sampled rows, rich in hits. Any-hit rate of the full collection: about 3.8%. Calls follow the shape of the dose curve; as a rule, active = well fitted curve in the direction sought with a large enough effect; inconclusive = small, poorly fitted or top-dose-only effect, or another doubt; inactive = no such curve, though single readings can be large; an effect the other way counts as inactive or inconclusive.

CC1OC(O[C@H]2C[C@@H](O)[C@]3(CO)[C@H]4[C@H](O)C[C@]5(C)[C@@H](C6=CC(=O)OC6)CC[C@]5(O)[C@@H]4CC[C@]3(O)C2)C(O)C(O)C1O (stereo not given in full)	TGFb inhibitor 0.56µM (no result: ATXN viability, HT1080 IDH1KD tx, ATXN2 expr inh, HT1080NT lethal)
Clc1ccc(COC(Cn2ccnc2)c2ccc(Cl)cc2Cl)cc1 (stereo not given)	ATXN viability inconclusive, HT1080 IDH1KD tx 15µM, ATXN2 expr inh 35µM!, TGFb inhibitor inconclusive, HT1080NT lethal inconclusive
CCN(CC)Cc1nccn1-c1ccc([N+](=O)[O-])cc1C(=O)c1ccccc1Cl	ATXN viability inconclusive (no result: HT1080 IDH1KD tx, HepG2 tox, TGFb inhibitor, HT1080NT lethal)
Nc1ccccc1	none (no result: HT1080 IDH1KD tx, HepG2 tox, TGFb inhibitor, HT1080NT lethal)
C[C@@H]1O[C@@H](O[C@H]2C[C@@H](O)[C@]3(CO)[C@@H]4C(CC[C@]3(O)C2)[C@@]2(O)CC[C@H](C3COC(=O)C3)[C@@]2(C)C[C@H]4O)[C@H](O)[C@H](O)[C@H]1O (stereo not given in full)	ATXN viability inconclusive, HT1080 IDH1KD tx 1.3µM, ATXN2 expr inh 1.6µM, TGFb inhibitor inconclusive, HT1080NT lethal 5.2µM
CS(=O)(=O)c1ccc(C(=O)C2C(=O)CCCC2=O)c([N+](=O)[O-])c1	none (no result: HT1080 IDH1KD tx, HepG2 tox, TGFb inhibitor, HT1080NT lethal)
Cc1cc(C)[n+](Cc2ccccc2)cc1C(N)=O	HT1080NT lethal inconclusive
C[C@]12C=CC(=O)C=C1CC[C@@H]1C2=CC[C@]2(C)[C@@H](C(=O)CN3CCN(c4cc(N5CCCC5)nc(N5CCCC5)n4)CC3)CC[C@@H]12	ATXN viability inconclusive, HepG2 tox 25µM
Nc1ccc(C2(c3ccc(N)cc3)c3ccccc3-c3ccccc32)cc1	HT1080 IDH1KD tx 16µM, TGFb inhibitor inconclusive, HT1080NT lethal inconclusive (no result: ATXN2 expr inh)
COc1cc([C@@H]2c3cc4c(c(O)c3C[C@H]3COC(=O)[C@@H]32)OCO4)cc(OC)c1OC	TGFb inhibitor inconclusive (no result: ATXN viability, HT1080 IDH1KD tx, ATXN2 expr inh, HT1080NT lethal)
C[C@]12CCC3[C@@H](CC[C@@H]4C[C@H](O)CC[C@]34C)[C@@H]1CCC2=O (stereo not given in full)	none
COc1ccc2c(c1OC)CN1CCc3cc4c(cc3[C@H]1C2)OCO4	ATXN viability inconclusive, TGFb inhibitor inconclusive
CN1CC[C@@]2(C)c3cc(O)ccc3N(C)[C@@H]12	ATXN viability 14µM, HT1080 IDH1KD tx inconclusive, HepG2 tox 18µM!, TGFb inhibitor inconclusive, HT1080NT lethal 23µM
CO[C@H]1CCC(O[C@H]2C[C@H]([C@]3(C)CC[C@]4(C[C@H](O)[C@@H](C)[C@@H]([C@@H](C)C=C(C)C(=O)[C@H](C)C[C@H](C)C(=O)O)O4)O3)O[C@]3(O[C@@H]([C@H]4O[C@@](O)(CO)[C@H](C)C[C@H]4C)C[C@H]3C)[C@H]2C)O[C@H]1C (stereo not given in full)	ATXN2 expr inh 3.1µM (no result: ATXN viability, HT1080 IDH1KD tx, HepG2 tox, TGFb inhibitor, HT1080NT lethal)
Cc1ccc(-c2cc(C(F)F)n3ncc(C(=O)N4CCc5ccccc5C4)c3n2)cc1	TGFb inhibitor 11µM (no result: ATXN2 expr inh)
C[C@]12CC[C@@H]3c4cc(O)c(O)cc4CC[C@H]3[C@@H]1CC[C@@H]2O	ATXN viability inconclusive, HT1080 IDH1KD tx 6.5µM, TGFb inhibitor inconclusive, HT1080NT lethal inconclusive
COC1C(O)C(C)OC(OC2CCC3(C)C(CCC4C3C(O)CC3(C)C(C5=CC(=O)OC5)CCC43O)C2)C1O (stereo not given)	ATXN viability inconclusive, HT1080 IDH1KD tx 0.82µM, ATXN2 expr inh 0.4µM, TGFb inhibitor 2µM, HT1080NT lethal 1.5µM
C[N+]1(CCF)[C@@H]2CC[C@H]1CC(OC(=O)C(O)(c1ccccc1)c1ccccc1)C2 (stereo not given in full)	none (no result: HT1080 IDH1KD tx, HepG2 tox, TGFb inhibitor, HT1080NT lethal)
CCC1=Nc2cc(C(=O)N3CCC4(CC3)OCCO4)ccc2Sc2ccccc21	ATXN viability inconclusive

From PubChem BioAssay
